Test results as given in PubChem BioAssay AID1159580 (chemical genetic matrix, 2015).
The campaign covered roughly 5,500 compounds. About 2,000 (36%) were called active. Another 18% or so got no clear call; they are omitted. This is one part of the list. Unmarked numbers belong to inactive results. No stated cut-off is given here; in the data, active means normalized growth mostly below about 0.91 (no sharp cut-off); inconclusive means no clear call, values can overlap the other calls; inactive means mostly above about 0.92.

Assay: chemical genetic growth profiling, strain panel (AID 1159580);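 further: tested at 20 µM; growth read once vehicle control cultures reached saturation at 30 °C; 1 = growth at the plate median or of vehicle wells; lower values mean less growth of the strain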
Settings: growth OD

Work on CC(C)N(C(=O)CCl)c1ccccc1 yielded a normalized growth (S. cerevisiae deletion strains, locus YJR043C, strain POL32, hits give low values) of 1.03, a normalized growth (S. cerevisiae deletion strains, locus YJR075W, strain HOC1, hits give low values) of 1.04 and a normalized growth (S. cerevisiae deletion strains, locus YKL009W, strain mrt4, hits give low values) of 1.02. The normalized growth (S. cerevisiae deletion strains, locus YKL068W, hits give low values) was 1.04, the normalized growth (S. cerevisiae deletion strains, locus YKL085W, strain MDH1 (second series), hits give low values) was 1.03 and the normalized growth (S. cerevisiae deletion strains, locus YKL085W, strain MDH1, hits give low values) was 1.03. For the same compound, the normalized growth (S. cerevisiae deletion strains, locus YKL160W, strain elf1, hits give low values) was 0.974, the normalized growth (S. cerevisiae deletion strains, locus YKL190W, strain CNB1, hits give low values) was 1.03 and the normalized growth (S. cerevisiae deletion strains, locus YKR001C, strain vps1, hits give low values) was 1.07. It also gave a normalized growth (S. cerevisiae deletion strains, locus YKR026C, strain gcn3, hits give low values) of 1.01, a normalized growth (S. cerevisiae deletion strains, locus YKR091W, strain srl3, hits give low values) of 1.01 and a normalized growth (S. cerevisiae deletion strains, locus YLL001W, strain dnm1, hits give low values) of 0.992. It also gave a normalized growth (S. cerevisiae deletion strains, locus YLL026W, hits give low values) of 1.01, a normalized growth (S. cerevisiae deletion strains, locus YLL041C, strain sdh2, hits give low values) of 1.02 and a normalized growth (S. cerevisiae deletion strains, locus YLR027C, strain aat2, hits give low values) of 1.01. It also gave a normalized growth (S. cerevisiae deletion strains, locus YLR039C, strain RIC1, hits give low values) of 1.2, a normalized growth (S. cerevisiae deletion strains, locus YLR058C, strain SHM2, hits give low values) of 1.03 and a normalized growth (S. cerevisiae deletion strains, locus YLR102C, strain apc9, hits give low values) of 1. The normalized growth (S. cerevisiae deletion strains, locus YLR221C, strain rsa3, hits give low values) was 1, the normalized growth (S. cerevisiae deletion strains, locus YLR258W, strain gsy2, hits give low values) was 0.978 and the normalized growth (S. cerevisiae deletion strains, locus YLR262C, strain YPT6 (second series), hits give low values) was 1.14. It also gave a normalized growth (S. cerevisiae deletion strains, locus YLR262C, strain YPT6, hits give low values) of 1.21, a normalized growth (S. cerevisiae deletion strains, locus YLR268W, strain sec22, hits give low values) of 1.02 and a normalized growth (S. cerevisiae deletion strains, locus YLR320W, strain mms22, hits give low values) of 0.97. The normalized growth (S. cerevisiae deletion strains, locus YLR330W, strain CHS5, hits give low values) was 1.02, the normalized growth (S. cerevisiae deletion strains, locus YLR342W, strain FKS1 (second series), hits give low values) was 0.989 and the normalized growth (S. cerevisiae deletion strains, locus YLR342W, strain FKS1, hits give low values) was 1.03. The normalized growth (S. cerevisiae deletion strains, locus YLR357W, strain rsc2, hits give low values) was 1.18 [resistant] (active), the normalized growth (S. cerevisiae deletion strains, locus YLR370C, strain arc18, hits give low values) was 1.03 and the normalized growth (S. cerevisiae deletion strains, locus YLR371W, strain rom2, hits give low values) was 1.01. For the same compound, the normalized growth (S. cerevisiae deletion strains, locus YLR384C, strain iki3, hits give low values) was 1.01, the normalized growth (S. cerevisiae deletion strains, locus YLR418C, strain cdc73, hits give low values) was 0.798 (active) and the normalized growth (S. cerevisiae deletion strains, locus YML016C, strain PPZ1, hits give low values) was 0.996. For the same compound, the normalized growth (S. cerevisiae deletion strains, locus YML032C, strain rad52, hits give low values) was 1.01, the normalized growth (S. cerevisiae deletion strains, locus YML120C, strain ndi1, hits give low values) was 0.986 and the normalized growth (S. cerevisiae deletion strains, locus YML124C, strain tub3, hits give low values) was 1.02. The normalized growth (S. cerevisiae deletion strains, locus YMR058W, strain fet3, hits give low values) was 1, the normalized growth (S. cerevisiae deletion strains, locus YMR078C, strain ctf18, hits give low values) was 1.01 and the normalized growth (S. cerevisiae deletion strains, locus YMR125W, strain sto1, hits give low values) was 1.16 [resistant] (active). The normalized growth (S. cerevisiae deletion strains, locus YMR129W, hits give low values) was 1.01, the normalized growth (S. cerevisiae deletion strains, locus YMR205C, strain PFK2, hits give low values) was 0.919 and the normalized growth (S. cerevisiae deletion strains, locus YMR223W, strain ubp8, hits give low values) was 1.02. For the same compound, the normalized growth (S. cerevisiae deletion strains, locus YMR231W, strain pep5, hits give low values) was 0.992, the normalized growth (S. cerevisiae deletion strains, locus YMR263W, strain SAP30, hits give low values) was 1.04 and the normalized growth (S. cerevisiae deletion strains, locus YMR307W, strain GAS1, hits give low values) was 0.99. For the same compound, the normalized growth (S. cerevisiae deletion strains, locus YNL067W, strain RPL9B, hits give low values) was 1.04, the normalized growth (S. cerevisiae deletion strains, locus YNL071W, strain lat1, hits give low values) was 0.922 and the normalized growth (S. cerevisiae deletion strains, locus YNL128W, strain TEP1, hits give low values) was 1.03. For the same compound, the normalized growth (S. cerevisiae deletion strains, locus YNL153C, strain GIM3, hits give low values) was 1.03, the normalized growth (S. cerevisiae deletion strains, locus YNL209W, strain ssb2, hits give low values) was 1.01 and the normalized growth (S. cerevisiae deletion strains, locus YNL233W, strain BNI4, hits give low values) was 1.03. The normalized growth (S. cerevisiae deletion strains, locus YNL248C, strain rpa49, hits give low values) was 0.992, the normalized growth (S. cerevisiae deletion strains, locus YNL250W, strain rad50, hits give low values) was 1.03 and the normalized growth (S. cerevisiae deletion strains, locus YNL271C, strain bni1, hits give low values) was 1.02. The normalized growth (S. cerevisiae deletion strains, locus YNL298W, strain CLA4, hits give low values) was 1.03, the normalized growth (S. cerevisiae deletion strains, locus YNL307C, strain MCK1, hits give low values) was 0.981 and the normalized growth (S. cerevisiae deletion strains, locus YNL322C, strain KRE1 (second series), hits give low values) was 1.04. It also gave a normalized growth (S. cerevisiae deletion strains, locus YNL322C, strain KRE1, hits give low values) of 1.04, a normalized growth (S. cerevisiae deletion strains, locus YNR049C, strain mso1, hits give low values) of 1.02 and a normalized growth (S. cerevisiae deletion strains, locus YNR052C, strain pop2, hits give low values) of 1.02. It also gave a normalized growth (S. cerevisiae deletion strains, locus YOL006C, strain TOP1, hits give low values) of 1, a normalized growth (S. cerevisiae deletion strains, locus YOL012C, strain htz1) of 0.89 and a normalized growth (S. cerevisiae deletion strains, locus YOL147C, strain pex11, hits give low values) of 1. The normalized growth (S. cerevisiae deletion strains, locus YOR001W, strain rrp6, hits give low values) was 0.983, the normalized growth (S. cerevisiae deletion strains, locus YOR061W, strain CKA2, hits give low values) was 1.03 and the normalized growth (S. cerevisiae deletion strains, locus YOR069W, strain VPS5, hits give low values) was 1.01. It also gave a normalized growth (S. cerevisiae deletion strains, locus YOR070C, strain gyp1, hits give low values) of 1.01, a normalized growth (S. cerevisiae deletion strains, locus YOR080W, strain dia2, hits give low values) of 1.03 and a normalized growth (S. cerevisiae deletion strains, locus YOR083W, strain WHI5, hits give low values) of 0.976. It also gave a normalized growth (S. cerevisiae deletion strains, locus YOR106W, strain vam3, hits give low values) of 0.958, a normalized growth (S. cerevisiae deletion strains, locus YOR136W, strain idh2, hits give low values) of 1 and a normalized growth (S. cerevisiae deletion strains, locus YOR144C, strain elg1, hits give low values) of 1.02. The normalized growth (S. cerevisiae deletion strains, locus YOR184W, strain ser1, hits give low values) was 1, the normalized growth (S. cerevisiae deletion strains, locus YOR265W, strain rbl2, hits give low values) was 1.04 and the normalized growth (S. cerevisiae deletion strains, locus YOR270C, strain vph1, hits give low values) was 0.865. It also gave a normalized growth (S. cerevisiae deletion strains, locus YOR290C, strain snf2, hits give low values) of 0.928, a normalized growth (S. cerevisiae deletion strains, locus YOR316C, strain cot1, hits give low values) of 1.01 and a normalized growth (S. cerevisiae deletion strains, locus YPL051W, strain arl3, hits give low values) of 0.987. The normalized growth (S. cerevisiae deletion strains, locus YPL055C, strain LGE1, hits give low values) was 1.03, the normalized growth (S. cerevisiae deletion strains, locus YPL078C, strain atp4, hits give low values) was 0.973 and the normalized growth (S. cerevisiae deletion strains, locus YPL106C, strain sse1, hits give low values) was 1.14. For the same compound, the normalized growth (S. cerevisiae deletion strains, locus YPL240C, strain hsp82, hits give low values) was 1, the normalized growth (S. cerevisiae deletion strains, locus YPL241C, strain CIN2, hits give low values) was 1.02 and the normalized growth (S. cerevisiae deletion strains, locus YPR119W, strain clb2, hits give low values) was 1.01. The normalized growth (S. cerevisiae deletion strains, locus YPR141C, strain kar3, hits give low values) was 1.03, the normalized growth (S. cerevisiae deletion strains, locus YPR163C, strain tif3, hits give low values) was 1.03 and the normalized growth (S. cerevisiae deletion strains, locus YPR167C, strain met16, hits give low values) was 1.02. The normalized growth (S. cerevisiae deletion strains, strain wtn01, hits give low values) was 1.02 and the normalized growth (S. cerevisiae strains, strain wild type, hits give low values) was 1.03.
